# Values joined by “and” are separate entries in the source; they are usually repeats but may differ in a detail not shown here. Equal entries are not always repeated. Records with an inconclusive call do not appear. Entries that show only a call come without a potency. Some compounds were tested as several samples or in several runs, with calls that do not always agree. Active and inactive are the calls of the source. Unless noted, calls come from the whole dose curve; as a rule, active = well fitted curve in the direction sought with a large enough effect in the repeat runs; inconclusive = weak or mixed curves; inactive = no such curve, though single readings can be large; an effect the other way counts as inactive or inconclusive.
# Key:
# [1] = qHTS assay to identify small molecule phospholipidosis (PLD) inducers (AID 1259344; active = well fitted curve in the direction sought with a large enough effect; an effect the other way counts as inactive or inconclusive)
# Method in brief: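 Fluorescent phospholipid staining (LipidTOX Red) measured by automated microscopy in fixed HepG2 cells after 24 h treatment; nuclei counterstained with Hoechst 33342; amiodarone as reference inducer.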
# [2] = qHTS assay to identify small molecule HDAC inhibitors (AID 1259364);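 note: wild-type HCT-116 cells with endogenous class I/II HDAC activity; top concentration of the series differs between compounds; nearly all actives have a fitted effect of over 45% in size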
# Method in brief: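 Relative class I and II HDAC activity is taken from the luminogenic signal in HCT-116 cells, with compound exposure 2 hr and reagent development 30 min at room temperature.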
# [3] = qHTS assay to identify small molecule HDAC inhibitors - cell viability counter screen (AID 1259365); note: nearly all actives have a fitted effect of over 50% in size; note: potency is the fitted concentration of half-maximal effect
# Method in brief: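 To flag cytotoxic hits, 1,500 wild-type HCT-116 cells per well, plated the day before, receive test compounds for 2hr at 37 C before CellTiter-Glo reagent and a luminescence read.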
# [4] = qHTS assay to identify small molecule agonists of the sonic hedgehog signaling (Shh) pathway - cell viability counter screen (AID 1259366); note: nearly all actives have a fitted effect of over 50% in size; note: potency is the fitted concentration of half-maximal effect
# Method in brief: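 Fluorescence from CellTiter-Fluor reports live cells in this counter screen. NIH/3T3-derived Gli1-Luc reporter cells receive test compounds for 24hr at 37C; reagent goes in at 23hr.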
# [5] = qHTS assay to identify small molecule antagonists of the sonic hedgehog signaling (Shh) pathway - cell viability counter screen (AID 1259367); note: nearly all actives have a fitted effect of over 55% in size; note: potency is the fitted concentration of half-maximal effect
# Method in brief: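 Using CellTiter-Fluor, viability of Gli1-Luc reporter 3T3 cells is read by fluorescence in the wells used for the Shh luciferase assay. Treatment lasts 23 hr with conditioned medium, then reagent 1 hr at 37C.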
# [6] = qHTS assay to identify small molecule agonists of the sonic hedgehog signaling (Shh) pathway (AID 1259368; calls by dose curve;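 note: NIH/3T3-derived 3T3Gli1-Luc cells carrying a stable Gli1-driven firefly luciferase reporter; series mostly up to about 92 µM; nearly all actives have a fitted effect of over 15% in size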)
# Method in brief: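 Mouse fibroblast (NIH/3T3) reporter cells with stably integrated Gli1-Luc were treated 24 hr with compound; firefly luciferase luminescence served as the read-out.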
# [7] = qHTS assay to identify small molecule antagonists of the sonic hedgehog signaling (Shh) pathway (AID 1259369; calls by dose curve; note: nearly all actives have a fitted effect of over 45% in size; note: potency is the fitted concentration of half-maximal effect)
# Method in brief: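 Conditioned medium drives Shh signalling in 3T3Gli1-Luc cells; compounds in DMSO co-applied, 24hr at 37 C, then luciferase luminescence.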
# [8] = qHTS assay to identify small molecule agonists of the androgen receptor (AR) signaling pathway in the presence of an antagonist - cell viability counter screen (AID 1259379); note: nearly all actives have a fitted effect of over 25% in size; note: potency is the fitted concentration of half-maximal effect
# Method in brief: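 A CellTiter-Fluor read-out measured viability of MDA-kb2 reporter cells (MMTV promoter with AR and GR response elements). Treatment: nilutamide 3.0uM final with compounds at 15 concentrations, 16 hr, 37C, 0% CO2.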
# [9] = qHTS assay to identify small molecule agonists of the estrogen receptor beta (ER-beta) signaling pathway - cell viability counter screen (AID 1259380); note: nearly all actives have a fitted effect of over 30% in size; note: potency is the fitted concentration of half-maximal effect
# Method in brief: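 Cells used were ER-beta-UAS-bla HEK293T in medium with 2% charcoal-stripped FBS. They were treated for 16 hr at 37C. Viability came from CellTiter-Glo luminescence.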
# [10] = qHTS assay to identify small molecule antagonists of the estrogen receptor beta (ER-beta) signaling pathway - cell viability counter screen (AID 1259382); note: nearly all actives have a fitted effect of over 55% in size; note: potency is the fitted concentration of half-maximal effect
# Method in brief: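 Agonist-stimulated (1nM E2) ER-beta-UAS-bla HEK293T cells are incubated with library compounds for 16 hr at 37C. Cell viability is then assessed in the reporter-assay wells by adding CellTiter-Glo and reading luminescence after 30 min.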
# [11] = molecular target: Estrogen receptor (Homo sapiens) (UniProt P03372); experiment: qHTS assay to identify small molecule agonists of the estrogen receptor alpha (ER-alpha) signaling pathway in the presence of an antagonist (AID 1259383; calls by dose curve; note: top concentration of the series differs between compounds; nearly all actives have a fitted effect of over 15% in size)
# Sequence of Estrogen receptor (Homo sapiens) (P03372 whole entry, looked up): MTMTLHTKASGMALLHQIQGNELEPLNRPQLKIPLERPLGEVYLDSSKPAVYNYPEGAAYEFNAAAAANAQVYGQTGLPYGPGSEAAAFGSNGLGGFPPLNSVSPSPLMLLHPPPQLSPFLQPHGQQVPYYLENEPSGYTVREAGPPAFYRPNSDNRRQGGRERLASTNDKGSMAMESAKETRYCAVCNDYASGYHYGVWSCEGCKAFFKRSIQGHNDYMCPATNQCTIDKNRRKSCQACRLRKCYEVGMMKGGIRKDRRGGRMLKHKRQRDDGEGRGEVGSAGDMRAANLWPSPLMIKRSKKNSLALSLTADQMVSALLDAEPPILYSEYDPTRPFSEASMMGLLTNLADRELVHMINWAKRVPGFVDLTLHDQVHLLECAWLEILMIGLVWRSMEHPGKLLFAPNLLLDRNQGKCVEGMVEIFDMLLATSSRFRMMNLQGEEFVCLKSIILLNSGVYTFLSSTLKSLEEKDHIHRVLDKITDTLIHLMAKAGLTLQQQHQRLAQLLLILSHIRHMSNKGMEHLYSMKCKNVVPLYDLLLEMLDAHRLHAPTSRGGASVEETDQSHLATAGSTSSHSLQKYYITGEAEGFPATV
# Method in brief: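 Using VM7Luc4E2 cells seeded 24hr before treatment, antagonist ICI-182,780 (10.0nM final) was added, followed by compounds at 15 concentrations. Plates incubated 22hr; ONE-Glo luminescence quantified reporter activity.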
# [12] = qHTS assay to identify small molecule agonists or antagonists of the thyroid stimulating hormone receptor (TSHR) signaling pathway - wild type cell line counter screen (AID 1259384; calls by dose curve)
# Method in brief: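 Counter screen in untransfected Hek293: compounds (15-point titration, triplicate) plus phosphodiesterase inhibitor Ro20-1724 added after 18 h plating; 30 min RT. Intracellular cAMP via competitive d2/cryptate immunoassay, 1 h incubation.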
# [13] = molecular target: Thyrotropin receptor (Homo sapiens) (UniProt P16473); experiment: qHTS assay to identify small molecule antagonists of the thyroid stimulating hormone receptor (TSHR) signaling pathway (AID 1259385; calls by dose curve; note: nearly all actives have a fitted effect of over 20% in size)
# Sequence of Thyrotropin receptor (Homo sapiens) (P16473 whole entry, looked up): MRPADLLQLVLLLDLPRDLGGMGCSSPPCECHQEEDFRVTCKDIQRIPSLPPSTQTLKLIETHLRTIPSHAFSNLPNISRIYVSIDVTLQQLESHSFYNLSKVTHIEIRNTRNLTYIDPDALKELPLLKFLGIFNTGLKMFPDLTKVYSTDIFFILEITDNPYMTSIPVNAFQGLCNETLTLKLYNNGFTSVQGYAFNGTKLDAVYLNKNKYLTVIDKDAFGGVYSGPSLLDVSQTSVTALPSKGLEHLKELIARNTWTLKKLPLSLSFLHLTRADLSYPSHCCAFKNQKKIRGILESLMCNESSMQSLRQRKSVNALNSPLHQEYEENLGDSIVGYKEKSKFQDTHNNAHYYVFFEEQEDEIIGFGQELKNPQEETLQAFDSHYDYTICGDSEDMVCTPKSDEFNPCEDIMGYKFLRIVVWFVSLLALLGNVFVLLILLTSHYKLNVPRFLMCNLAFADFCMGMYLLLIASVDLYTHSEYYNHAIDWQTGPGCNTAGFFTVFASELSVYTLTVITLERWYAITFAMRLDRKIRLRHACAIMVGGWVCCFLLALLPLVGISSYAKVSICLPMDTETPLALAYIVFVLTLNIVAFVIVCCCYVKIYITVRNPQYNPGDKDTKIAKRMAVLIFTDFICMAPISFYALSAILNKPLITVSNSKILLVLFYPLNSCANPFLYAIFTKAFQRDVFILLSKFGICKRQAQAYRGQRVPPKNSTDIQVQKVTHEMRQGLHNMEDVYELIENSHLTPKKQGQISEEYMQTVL
# Method in brief: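 Antagonist mode: compound-treated TSHR-expressing HEK293 cells were stimulated with 1.5 ng/mL TSH (final) in presence of Ro20-1724 for 30 min at RT. HTRF cAMP detection after 1 h; each compound tested at 15 concentrations, triplicate.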
# [14] = qHTS assay to identify small molecule agonists of the estrogen receptor alpha (ER-alpha) signaling pathway in the presence of an antagonist - cell viability counter screen (AID 1259386);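 note: cells exposed to compounds for 22 h at 37 °C before the viability read; nearly all actives have a fitted effect of over 30% in size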; note: potency is the fitted concentration of half-maximal effect
# Method in brief: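 ICI-182,780 at 10.0nM final accompanies the compound titration (15 concentrations, 22hr, 37C) on VM7Luc4E2 cells. The CellTiter-Fluor fluorescence readout runs in the same wells as the luciferase assay.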
# [15] = molecular target: Progesterone receptor (Homo sapiens) (UniProt P06401); experiment: qHTS assay to identify small molecule agonists of the progesterone receptor (PR) signaling pathway (AID 1346784; calls by dose curve; note: nearly all actives have a fitted effect of over 30% in size)
# Sequence of Progesterone receptor (Homo sapiens) (P06401 whole entry, looked up): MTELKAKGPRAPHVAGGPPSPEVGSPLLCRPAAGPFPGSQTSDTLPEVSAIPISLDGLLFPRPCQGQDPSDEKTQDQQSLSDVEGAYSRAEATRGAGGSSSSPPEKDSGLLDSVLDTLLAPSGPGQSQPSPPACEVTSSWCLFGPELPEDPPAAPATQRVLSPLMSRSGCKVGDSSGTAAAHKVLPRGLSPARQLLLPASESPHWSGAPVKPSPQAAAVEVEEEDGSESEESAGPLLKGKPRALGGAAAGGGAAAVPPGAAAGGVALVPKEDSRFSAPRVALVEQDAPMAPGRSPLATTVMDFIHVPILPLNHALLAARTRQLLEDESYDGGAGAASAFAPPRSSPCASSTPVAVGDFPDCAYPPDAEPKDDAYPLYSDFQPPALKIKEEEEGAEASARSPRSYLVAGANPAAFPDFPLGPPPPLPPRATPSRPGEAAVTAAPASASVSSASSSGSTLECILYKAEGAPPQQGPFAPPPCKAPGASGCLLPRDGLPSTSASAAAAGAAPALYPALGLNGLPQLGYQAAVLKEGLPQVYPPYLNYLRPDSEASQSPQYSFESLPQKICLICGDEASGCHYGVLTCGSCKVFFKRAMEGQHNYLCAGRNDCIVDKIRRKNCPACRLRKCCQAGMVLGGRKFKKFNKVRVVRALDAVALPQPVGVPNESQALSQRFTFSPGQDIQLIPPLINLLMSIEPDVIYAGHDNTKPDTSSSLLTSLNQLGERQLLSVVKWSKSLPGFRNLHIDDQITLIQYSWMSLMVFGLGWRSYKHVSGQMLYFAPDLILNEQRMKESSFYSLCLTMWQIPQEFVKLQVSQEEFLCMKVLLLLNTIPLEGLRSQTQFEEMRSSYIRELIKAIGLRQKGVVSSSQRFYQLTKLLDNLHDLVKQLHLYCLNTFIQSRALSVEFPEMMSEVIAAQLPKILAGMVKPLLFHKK
# Method in brief: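 Seed PR-UAS-bla HEK 293T cells (2% charcoal-stripped FBS), incubate 6 hr at 37C; add compounds in DMSO, 16 hr at 37C; add LiveBLAzer B/G substrate, 2 hr RT; read fluorescence intensity.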
# [16] = molecular target: Progesterone receptor (Homo sapiens) (UniProt P06401); experiment: qHTS assay to identify small molecule antagonists of the progesterone receptor (PR) signaling pathway (AID 1346795; active = well fitted inhibition curve with a large enough effect in the signal ratio in the repeat runs, not every such curve was filed as active; the % refers to the signal ratio; note: potency is the fitted concentration of half-maximal effect)
# Method in brief: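 Screening used a GripTite HEK293T line with PR-responsive UAS-beta-lactamase. Cells were challenged with compound in the presence of 1 nM R5020 final for 16 hr at 37C; B/G FRET substrate, 2 hr room temperature, fluorescence.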
# [17] = qHTS assay to identify small molecule antagonists of the progesterone receptor (PR) signaling pathway - cell viability counter screen (AID 1346798); note: series mostly up to about 92 µM; nearly all actives have a fitted effect of over 50% in size
# Method in brief: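 Measures cytotoxicity in parallel with the PR antagonist reporter read: HEK293T PR-UAS-bla cells get compound and R5020 for 16 hr, and remaining viable cells are quantified by CellTiter-Glo luminescence.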
# [18] = molecular target: Estrogen receptor beta (Homo sapiens) (UniProt Q92731); experiment: qHTS assay to identify small molecule agonists of the estrogen receptor beta (ER-beta) signaling pathway (AID 1259377; active = well fitted activation curve with a large enough effect in the signal ratio in the repeat runs, not every such curve was filed as active; the % refers to the signal ratio)
# Sequence of Estrogen receptor beta (Homo sapiens) (Q92731 whole entry, looked up): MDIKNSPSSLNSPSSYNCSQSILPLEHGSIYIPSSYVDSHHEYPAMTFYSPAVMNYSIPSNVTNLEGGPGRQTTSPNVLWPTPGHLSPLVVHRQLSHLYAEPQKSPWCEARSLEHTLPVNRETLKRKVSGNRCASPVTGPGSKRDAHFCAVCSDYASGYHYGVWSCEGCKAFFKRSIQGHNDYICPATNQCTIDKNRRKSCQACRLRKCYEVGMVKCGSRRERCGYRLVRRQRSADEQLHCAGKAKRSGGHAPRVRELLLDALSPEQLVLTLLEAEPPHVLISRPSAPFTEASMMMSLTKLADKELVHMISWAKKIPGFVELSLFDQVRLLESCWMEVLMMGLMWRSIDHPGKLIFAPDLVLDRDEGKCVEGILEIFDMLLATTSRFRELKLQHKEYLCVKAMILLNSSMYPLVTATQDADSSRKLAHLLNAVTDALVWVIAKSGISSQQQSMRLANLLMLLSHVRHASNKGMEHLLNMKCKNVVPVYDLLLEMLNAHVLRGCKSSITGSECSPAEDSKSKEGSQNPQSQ
# Method in brief: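 Screening used GripTite ER-beta-UAS-bla cells held in 2% charcoal-stripped FBS medium. After overnight (16 hr) compound incubation at 37C, beta-lactamase activity was detected with a FRET substrate by fluorescence.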
# [19] = molecular target: Estrogen receptor beta (Homo sapiens) (UniProt Q92731); experiment: qHTS assay to identify small molecule antagonists of the estrogen receptor beta (ER-beta) signaling pathway (AID 1259378; active = well fitted inhibition curve with a large enough effect in the signal ratio in the repeat runs, not every such curve was filed as active; the % refers to the signal ratio)
# Method in brief: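 Antagonist mode: compounds added to beta-lactamase reporter HEK293T ER-beta-UAS cells stimulated with E2 (1nM final), 16 hr at 37C. LiveBLAzer B/G FRET substrate, 2 hours room temperature, fluorescence read-out.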
Compound,outcome [1],Potency [2],Potency [3],Potency [4],Potency [5],outcome [6],Potency [7],Potency [8],Potency [9],Potency [10],Potency [11],Potency [12],Potency [13],Potency [14],Potency [15],Potency [16],Potency [17],outcome [18],Potency [19]
O=P1(N(CCCl)CCCl)NCCCO1 (stereo unspecified),inactive,inactive,inactive,inactive,inactive,inactive,inactive,inactive,inactive,inactive,inactive,inactive,inactive,inactive,inactive,inactive,inactive,,
CCNc1nc(Cl)nc(NCC)n1,inactive,inactive,inactive,inactive,inactive,inactive,2.16 µM (active) and inactive,inactive,inactive,inactive,inactive,inactive,inactive,inactive,inactive,inactive,inactive,inactive,inactive
OCCOc1ccccc1,inactive,inactive,inactive,inactive,inactive,inactive,inactive,inactive,inactive,inactive,inactive,inactive,inactive,inactive,inactive,inactive,inactive,inactive,inactive
Oc1cccc2cccnc12,inactive,inactive,inactive,,,inactive,,6.14 µM (active) and 9.69 µM (active) and inactive,1.38 µM (active) and 1.22 µM (active) and inactive,inactive,,,,inactive,inactive,4.6 µM (active) and inactive,,,
O=[N+]([O-])c1ccccc1O,,inactive,inactive,inactive,inactive,inactive,inactive,inactive,inactive,inactive,,,,inactive,inactive,inactive,inactive,inactive,inactive
O=c1[nH]c(=O)n(Cl)c(=O)n1Cl,inactive,inactive,inactive,inactive,inactive,inactive,inactive,inactive,inactive,inactive,,,,inactive,inactive,inactive,inactive,,
COc1ccc(N)cc1,,inactive,inactive,inactive,inactive,inactive,inactive,inactive,inactive,inactive,,inactive,inactive,inactive,inactive,inactive,inactive,,
CCCn1cc[n+](C)c1,,inactive,inactive,inactive,inactive,inactive,inactive,inactive,inactive,inactive,,inactive,inactive,inactive,inactive,inactive,inactive,,
O=S(=O)(O)O,,inactive,inactive,inactive,inactive,inactive,inactive,inactive,inactive,inactive,,,,inactive,,,inactive,,
CCCCCCCCCCCCCCCCn1cc[n+](C)c1,,inactive,inactive,,,inactive,,,,inactive and 61.7 µM (active) and 30.7 µM (active),,inactive,inactive,inactive and 55 µM (active) and 21.7 µM (active),inactive,inactive and 21.7 µM (active),,,
CCCC[N+]1(C)CCCC1,,inactive,inactive,inactive,inactive,inactive,inactive,inactive,inactive,inactive,,,,inactive,inactive,inactive,inactive,,
CCCC[N+]1(C)CCCCC1,,inactive,inactive,inactive,inactive,inactive,inactive,inactive,inactive,inactive,,inactive,inactive,inactive,inactive,inactive,inactive,,
O=C(O)COc1ccc(Cl)cc1Cl,,inactive,inactive,inactive,inactive,inactive,inactive,inactive,inactive,inactive,,,,inactive,inactive,inactive,inactive,,
CCCCn1cc[n+](C)c1C,,inactive,inactive,inactive,inactive,inactive,inactive,inactive,inactive,inactive,,,,inactive,inactive,inactive,inactive,,
CCCC[n+]1ccc(C)cc1,,inactive,inactive and 60.8 µM (active),inactive and 60.8 µM (active),inactive and 60.8 µM (active),inactive,inactive and 24.2 µM (active) and 13.7 µM (active),inactive,inactive and 60.8 µM (active),inactive and 60.8 µM (active),,,,inactive,,,,,
CCC[N+]1(C)CCCC1,,inactive,inactive,inactive,inactive,inactive,inactive,inactive,inactive,inactive,,,,inactive,inactive,inactive,inactive,,

# Source: PubChem BioAssay (Tox21)
